About 3,700 (7%) of roughly 53,000 sequences were called active.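 The calls were made as follows: active = gene knockdowns whose robust z-score for IL-1 alpha signal is at least 2 or at most -2, so actives lie on both sides; inactive = the rest.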 The entries come from a sample that favours actives as a whole.
Assay: Components of the Cytosolic LPS Sensing Pathway: Gene Identification via Genome-wide siRNA Screen;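 also: robust z of the log signal after scaling to non-targeting control siRNA wells of the plate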
Conditions: RAW264.7 macrophages, IL-1a HTRF, actives lie on both sides, screened at 100 nM (by protocol), cells primed 5 h with Pam3CSK4 first
Procedure, shortened: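 RAW264.7; siRNA 100 nM final, RNAiMAX, 48h 37 degrees C; Pam3CSK4 5 h; LipidA + TransIT-TKO 24 h; IL-1a HTRF; CellTiter-Glo viability; robust z vs negative-control median.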
With GGUGAUUACUCUUAUGUGATT against Slc7a8 the z-score was -0.663 (inactive). With GGUAAAAGCUGUUUGAGAGTT against Smim3 the z-score was -3.43 (active). In the case of UAAAAAUGAGCCGGGCAAUTT against Ms4a5, the z-score was 1.42 (inactive). With GGGCAAAGGGAGUGACAAATT against Skp2 the z-score was -1.95 (inactive). With GGAACCUAAACGAACAAGGTT against Col6a2 the z-score was 2.18 (active). In the case of GGUUGUAACUUGUAAGGCATT against Rnf144b, the z-score was 0.123 (inactive). With GGUUAAAUGCCCGCCAACATT against Eif2ak4 the z-score was -0.876 (inactive). For GGAUCUUGAAGAUAAGAGCTT against 1810009A15Rik, the z-score was -0.599 (inactive). With GGCAGAACACAGUUCGAUCTT against Tbcb the z-score was 0.165 (inactive). With GGGCAAGUAUGGCUAUGUGTT against Pram1 the z-score was -0.178 (inactive). In the case of GGUGAAAUGGAUCGUCCUCTT against Nme8, the z-score was -0.926 (inactive). With GCAUAUCUAUAACAGAGCCTT against Rnase2a the z-score was -1.23 (inactive). With GGAAACAGCACAACAAACGTT against Adam26a the z-score was 2.93 (active). With GGACCAGCUGAUCUCAGUATT against Olfr418 the z-score was -1.94 (inactive). With GGCAGUCUCAGGUUAUCUCTT against Zfp445 the z-score was 0.406 (inactive). In the case of GGUGCAAAGCUUGAAAAUGTT against Gpr150, the z-score was -0.324 (inactive). In the case of GGUUCUGACAGACAAAAUUTT against Luc7l3, the z-score was -0.379 (inactive). With CCUGGCCAUGUCGAAAGAUTT against Pla2g6 the z-score was 0.716 (inactive). With GGAGUUAAUCAGUCAAAUGTT against Dclk2 the z-score was 0.754 (inactive). In the case of GGAGAAAAUUCAAGUCACCTT against Olfr663, the z-score was 0.215 (inactive). For GGAGUAGCUGUUCUAAUUGTT against Scamp5, the z-score was -1.65 (inactive). In the case of CGAUGUACUCCAUGUUGGGTT against Bpifb6, the z-score was 3.47 (active). For GGAUUCAAAGCUUCCUUUATT against Eras, the z-score was 0.115 (inactive). For GCUAUGAAGAAAAAUCGGATT against Mettl21e, the z-score was 0.362 (inactive). In the case of CCUAAGCUUAUCUCAUAUUTT against 4930449I24Rik, the z-score was -0.572 (inactive). In the case of GCUAAUUCCAAGAAAGAAGTT against Lifr, the z-score was -0.326 (inactive). In the case of CCCUGAACAGGUCAUCUGUTT against Ctps2, the z-score was 0.822 (inactive). In the case of CCACUUCCUUACGAUUGAUTT against Aadacl4fm1, the z-score was -2.09 (active). With GGUAUUUUGACCGAAUCAATT against Add3 the z-score was -0.294 (inactive). In the case of GGAAGAAAGAGUGUAUCAATT against Idi2, the z-score was 0.487 (inactive). For GGAUUUAGGCUACUUUUUCTT against Art4, the z-score was -0.387 (inactive). For GGGAACAGUAUCUGAUUCATT against Polg, the z-score was 2.35 (active). For GCACAUUGGGAUAGCUGCATT against Trim65, the z-score was 1.48 (inactive). In the case of GGAAGCACUCAGUGCUCUGTT against Igfbp6, the z-score was 2.06 (active). In the case of GGUCGAAAGAAUAAUUUGUTT against Cct6a, the z-score was -0.628 (inactive). In the case of GGCAGGUUUUUGACAACUUTT against Fxyd4, the z-score was 3.2 (active). With GGUCUAAUACUCAAUAGACTT against Tmem200a the z-score was 0.0917 (inactive). For CGGCUUGGACAGAUUUAUCTT against Rer1, the z-score was 0.0516 (inactive). In the case of CCAGGUUGAUGAUUUCAACTT against Tbcc, the z-score was -1.43 (inactive). In the case of CGUUUUUGUCUAGUUUGAATT against Macrod2, the z-score was -1.08 (inactive). In the case of CGGAAAUGUAAGUACUUUATT against Taf13, the z-score was 2.25 (active). For “CCUGUAAACCAGAUAAGCCTT against Defb1”, the z-score was -0.0772 (inactive). With GGCUGAAGACACUGAACACTT against Olfr643 the z-score was -2.51 (active). For GCGGACAUGAGUUUGAAUGTT against Bnipl, the z-score was -0.858 (inactive). With GGAAGAAAGUGAGCCUUGUTT against Senp6 the z-score was -2.14 (active). With GGAAAAGAAGACCUACACCTT against Ppp1r1c the z-score was -2.04 (active). In the case of GCAACACGUACGAGCUCAATT against Pou2af1, the z-score was -0.926 (inactive). With GAAGCUAGAAGAGAUUAAATT against Cep41 the z-score was 0.821 (inactive). With GGAGCAGGAGAAAAUUUUGTT against Olfr437 the z-score was -0.0124 (inactive). For GGCUGUGGUGCUCAAUAAGTT against Clstn2, the z-score was -1.29 (inactive). In the case of GCUAACCAUGUGACAAUAATT against Timm8a1, the z-score was -1.39 (inactive). With GGCUGUCACCCUACAUGACTT against Uba1 the z-score was 0.0469 (inactive). In the case of GGACGAGUCACACUUUGGATT against Cdyl2, the z-score was -0.328 (inactive). With GGAUGUGGCUGCUUUGAAGTT against Mettl27 the z-score was -1.38 (inactive). In the case of CGAAUACUACGCCAAGAUUTT against Abca2, the z-score was -0.867 (inactive). With CCUACGUCCAGUAGUGCAGTT against Ahdc1 the z-score was 1.43 (inactive). For GCAUUAUCUGUGAAAAUCCTT against En2, the z-score was 0.262 (inactive). In the case of GGAACUUGAGGUUUUCUGGTT against Spag17, the z-score was -1.89 (inactive). For CCCUCACAACUUGAAGGACTT against Ccnk, the z-score was -0.882 (inactive). For “CGAGGAUUUCUGUUACUUATT against Lyst”, the z-score was 1.19 (inactive). In the case of GGCGAACAGAGAGAGUUAGTT against 4921524J17Rik, the z-score was 0.677 (inactive). In the case of GCAUCUUAGGCAUUGCUAGTT against Pcna, the z-score was -0.156 (inactive). For CGACAAUGCCAUCGAUUCGTT against Sdc3, the z-score was 0.0399 (inactive). For CCAUAGUGUAUCUGACUGGTT against Iqsec1, the z-score was -0.135 (inactive). In the case of GGAGCUCUUGGAUAUAAAATT against Eif4enif1, the z-score was 0.223 (inactive). In the case of GGCCAGAACUUAAAUUUUCTT against Nbr1, the z-score was 0.658 (inactive). With CCAUUUCCCAUUUCUGAAGTT against 1700001P01Rik the z-score was -2.22 (active). With CGGGUGCCGGAAAGUUUAUTT against Klf7 the z-score was 2.84 (active). In the case of GGUCUGUAUGUCAUUUAUCTT against Ywhag, the z-score was -0.208 (inactive).

Reference: PubChem BioAssay AID1508600 (Functional Genomics Laboratory (NCATS/FGL), 2020)
